Among all 5,500 compounds or so, about 2,000 (36%) were called active. Roughly 18% stayed inconclusive and do not appear here. Rule as the data show it: active = normalized growth mostly below about 0.91 (no sharp cut-off); inconclusive = no clear call, values can overlap the other calls; inactive = mostly above about 0.92. The list shows a part of the results.
Assay: chemical genetic growth profiling, strain panel (AID 1159580);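 also: tested at 20 µM; growth read once vehicle control cultures reached saturation at 30 °C; 1 = growth at the plate median or of vehicle wells; lower values mean less growth of the strain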
Settings: growth OD
[1] = S. cerevisiae deletion strains, locus YDL101C, strain DUN1, hits give low values
[2] = S. cerevisiae deletion strains, locus YHR030C, strain SLT2, hits give low values
[3] = S. cerevisiae deletion strains, locus YAL013W, strain DEP1, hits give low values
[4] = S. cerevisiae deletion strains, locus YMR263W, strain SAP30, hits give low values
[5] = S. cerevisiae deletion strains, locus YNL153C, strain GIM3, hits give low values
[6] = S. cerevisiae deletion strains, locus YNL322C, strain KRE1, hits give low values
[7] = S. cerevisiae deletion strains, locus YPL241C, strain CIN2, hits give low values

Measured: normalized growth

N#CC(C#N)=Cc1ccc(-c2ccccc2C(F)(F)F)o1
inactive: S. cerevisiae deletion strains, locus YAR019C, strain CDC15, hits give low values 0.947 | S. cerevisiae deletion strains, locus YBL105C, strain PKC1, hits give low values 0.946 | S. cerevisiae deletion strains, locus YBR135W, strain CKS1, hits give low values 0.947 | S. cerevisiae deletion strains, locus YBR136W, strain MEC1, hits give low values 0.947 | S. cerevisiae deletion strains, locus YBR160W, strain CDC28, hits give low values 0.95 | S. cerevisiae deletion strains, locus YDL017W, strain CDC7, hits give low values 0.947 | S. cerevisiae deletion strains, locus YDL028C, strain MPS1, hits give low values 0.954 | [1] 0.925 | S. cerevisiae deletion strains, locus YDL108W, strain KIN28, hits give low values 0.953 | S. cerevisiae deletion strains, locus YDL132W, strain cdc53, hits give low values 0.947 | S. cerevisiae deletion strains, locus YDL214C, strain PRR2, hits give low values 0.901 | S. cerevisiae deletion strains, locus YDR052C, strain DBF4, hits give low values 0.957 | S. cerevisiae deletion strains, locus YDR054C, strain cdc34, hits give low values 0.94 | S. cerevisiae deletion strains, locus YDR226W, strain ADK1, hits give low values 0.943 | S. cerevisiae deletion strains, locus YDR477W, strain SNF1, hits give low values 0.913 | S. cerevisiae deletion strains, locus YER123W, strain YCK3, hits give low values 0.876 | S. cerevisiae deletion strains, locus YER133W, strain GLC7, hits give low values 0.925 | S. cerevisiae deletion strains, locus YFL009W, strain cdc4, hits give low values 0.94 | S. cerevisiae deletion strains, locus YFL029C, strain CAK1, hits give low values 0.945 | S. cerevisiae deletion strains, locus YFR003C, strain YPI1, hits give low values 0.944 | S. cerevisiae deletion strains, locus YFR019W, strain FAB1, hits give low values 0.898 | S. cerevisiae deletion strains, locus YFR028C, strain CDC14, hits give low values 0.94 | S. cerevisiae deletion strains, locus YGR040W, strain KSS1, hits give low values 0.903 | S. cerevisiae deletion strains, locus YGR052W, strain FMP48, hits give low values 0.871 | S. cerevisiae deletion strains, locus YGR092W, strain DBF2, hits give low values 0.783 | [2] 0.875 | S. cerevisiae deletion strains, locus YHR079C, strain IRE1, hits give low values 0.905 | S. cerevisiae deletion strains, locus YHR082C, strain KSP1, hits give low values 0.906 | S. cerevisiae deletion strains, locus YHR205W, strain SCH9, hits give low values 0.784 | S. cerevisiae deletion strains, locus YIL147C, strain SLN1, hits give low values 0.948 | S. cerevisiae deletion strains, locus YJL095W, strain BCK1, hits give low values 0.838 | S. cerevisiae deletion strains, locus YJL128C, strain PBS2, hits give low values 0.866 | S. cerevisiae deletion strains, locus YJL157C, strain FAR1, hits give low values 0.907 | S. cerevisiae deletion strains, locus YJR016C, strain ILV3, hits give low values 0.95 | S. cerevisiae deletion strains, locus YJR066W, strain TOR1 (second series), hits give low values 0.873 | S. cerevisiae deletion strains, locus YJR066W, strain TOR1, hits give low values 0.893 | S. cerevisiae deletion strains, locus YKL048C, strain ELM1, hits give low values 0.899 | S. cerevisiae deletion strains, locus YKL067W, strain YNK1, hits give low values 0.89 | S. cerevisiae deletion strains, locus YKL101W, strain HSL1, hits give low values 0.873 | S. cerevisiae deletion strains, locus YKL193C, strain SDS22, hits give low values 0.942 | S. cerevisiae deletion strains, locus YKL203C, strain TOR2, hits give low values 0.931 | S. cerevisiae deletion strains, locus YLR133W, strain CKI1, hits give low values 0.891 | S. cerevisiae deletion strains, locus YLR403W, strain SFP1, hits give low values 0.848 | S. cerevisiae deletion strains, locus YML070W, strain DAK1, hits give low values 0.894 | S. cerevisiae deletion strains, locus YMR001C, strain CDC5, hits give low values 0.94 | S. cerevisiae deletion strains, locus YMR205C, strain PFK2 (second series), hits give low values 0.899 | S. cerevisiae deletion strains, locus YMR277W, strain FCP1, hits give low values 0.935 | S. cerevisiae deletion strains, locus YNL006W, strain LST8, hits give low values 0.949 | S. cerevisiae deletion strains, locus YNL020C, strain ARK1, hits give low values 0.892 | S. cerevisiae deletion strains, locus YNL161W, strain CBK1, hits give low values 0.941 | S. cerevisiae deletion strains, locus YNL183C, strain NPR1, hits give low values 0.864 | S. cerevisiae deletion strains, locus YNL207W, strain RIO2, hits give low values 0.943 | S. cerevisiae deletion strains, locus YNL222W, strain SSU72, hits give low values 0.951 | S. cerevisiae deletion strains, locus YNL307C, strain MCK1 (second series), hits give low values 0.788 | S. cerevisiae deletion strains, locus YOL078W, strain AVO1, hits give low values 0.939 | S. cerevisiae deletion strains, locus YOL136C, strain PFK27, hits give low values 0.851 | S. cerevisiae deletion strains, locus YOR061W, strain CKA2, hits give low values 0.907 | S. cerevisiae deletion strains, locus YOR119C, strain RIO1, hits give low values 0.964 | S. cerevisiae deletion strains, locus YOR231W, strain MKK1, hits give low values 0.87 | S. cerevisiae deletion strains, locus YOR329C, strain SCD5, hits give low values 0.944 | S. cerevisiae deletion strains, locus YPL031C, strain PHO85, hits give low values 0.895 | S. cerevisiae deletion strains, locus YPL153C, strain RAD53, hits give low values 0.907 | S. cerevisiae deletion strains, locus YPL204W, strain HRR25, hits give low values 0.88 | S. cerevisiae deletion strains, locus YPL209C, strain IPL1, hits give low values 0.947 | S. cerevisiae deletion strains, locus YPL256C, strain CLN2, hits give low values 0.929 | S. cerevisiae deletion strains, locus YPR025C, strain CCL1, hits give low values 0.948 | S. cerevisiae deletion strains, locus YPR106W, strain ISR1, hits give low values 0.938 | S. cerevisiae deletion strains, locus YPR111W, strain DBF20, hits give low values 0.916 | S. cerevisiae deletion strains, strain NNK1, hits give low values 0.922 | S. cerevisiae deletion strains, strain TSCII, hits give low values 0.935
active: S. cerevisiae deletion strains, locus YLR113W, strain HOG1, hits give low values 0.758

N#CC(C#N)=Cc1ccc(-c2cc(C(F)(F)F)ccc2Cl)o1
inactive: [3] 1.01 | S. cerevisiae deletion strains, locus YBR229C, strain ROT2, hits give low values 1.01 | [1] 1.03 | S. cerevisiae deletion strains, locus YDR150W, strain NUM1, hits give low values 0.993 | S. cerevisiae deletion strains, locus YEL061C, strain CIN8, hits give low values 0.997 | S. cerevisiae deletion strains, locus YGR078C, strain PAC10, hits give low values 1.01 | [2] 0.819 | S. cerevisiae deletion strains, locus YHR087W, strain rtc3, hits give low values 1.02 | S. cerevisiae deletion strains, locus YJL187C, strain SWE1, hits give low values 0.997 | S. cerevisiae deletion strains, locus YJR043C, strain POL32, hits give low values 0.989 | S. cerevisiae deletion strains, locus YJR075W, strain HOC1, hits give low values 0.987 | S. cerevisiae deletion strains, locus YLR039C, strain RIC1, hits give low values 0.844 | S. cerevisiae deletion strains, locus YLR058C, strain SHM2 (second series), hits give low values 0.99 | S. cerevisiae deletion strains, locus YLR085C, strain ARP6, hits give low values 0.797 | S. cerevisiae deletion strains, locus YLR262C, strain YPT6, hits give low values 0.913 | S. cerevisiae deletion strains, locus YML094W, strain GIM5, hits give low values 1.08 | S. cerevisiae deletion strains, locus YMR219W, strain ESC1, hits give low values 0.996 | [4] 0.97 | S. cerevisiae deletion strains, locus YMR307W, strain GAS1, hits give low values 0.786 | [5] 1.02 | S. cerevisiae deletion strains, locus YNL298W, strain CLA4 (second series), hits give low values 0.923 | [6] 0.986 | S. cerevisiae deletion strains, locus YNR030W, strain Alg12, hits give low values 0.962 | S. cerevisiae deletion strains, locus YPL055C, strain LGE1, hits give low values 1.01 | [7] 0.899 | S. cerevisiae deletion strains, locus YPR135W, strain CTF4, hits give low values 0.944 | S. cerevisiae strains, strain wild type, hits give low values 0.959

CO/N=C(/C(=O)N[C@@H]1C(=O)N2C(C(=O)O)=C(COC(C)=O)CS[C@H]12)c1csc(N)n1
inactive: [3] 1.01 | S. cerevisiae deletion strains, locus YAL040C, strain CLN3, hits give low values 1.02 | S. cerevisiae deletion strains, locus YDR363W, strain ESC2, hits give low values 1.01 | S. cerevisiae deletion strains, locus YER002W, strain NOP16, hits give low values 0.983 | S. cerevisiae deletion strains, locus YGR229C, strain SMI1, hits give low values 1 | [4] 0.965 | [5] 1.07 | S. cerevisiae deletion strains, locus YNL175C, strain NOP13, hits give low values 1.01 | S. cerevisiae deletion strains, locus YNL197C, strain WHI3, hits give low values 1.01 | S. cerevisiae deletion strains, locus YNL224C, strain SQS1, hits give low values 0.99 | [6] 0.985 | S. cerevisiae deletion strains, locus YOR083W, strain WHI5 (second series), hits give low values 0.978 | [7] 1

From PubChem BioAssay AID1159580 (chemical genetic matrix, 2015)
